Screens: PubChem, National Center for Advancing Translational Sciences (NCATS)
ELG1 DNA repair: inhibitors of ELG1-dependent DNA repair in HEK293T cells; HEK293T ELG1-luciferase reporter, luminescence, 16 h; DNA damage induced by 5-fluorouridine; Potency, µM (titrated, usually from 46.1 µM), inactives show top-dose activity change, negative = inhibition, usual class: inhibitors; hit rate 2.3% among 330,000; AID 504467; note: % is set by controls: 0 for no effect and ±100 for the full control effect; nearly all actives have a fitted effect of over 55% in size
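Reporter activity after DNA damage by 5-fluorouridine is monitored. Compound-treated cells incubate 16 hr at 37 °C, then ONE-Glo is added for 30 min before luminescence reading.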
SW480 rerep: inducers of DNA re-replication in SW480 colon cancer cells | hit rate 1.8% among 340,000 | SW480 DNA re-replication, Hoechst DNA content imaging, 48 h | Potency, µM (doses to about 46.1 µM), inactives show top-dose re-replication activation, actives largely listed as activators; note: % of control where 0% means no effect; nearly all actives have a fitted effect of over 55% in size
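DNA re-replication was detected as more nuclei of elevated Hoechst intensity after 48 hr exposure to compound (23 nL pinned per well of 250 cells).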
MCF10A rereplic: inducers of DNA re-replication in MCF 10A breast cells; MCF 10A DNA re-replication, Hoechst nuclear intensity, 48 h; Potency, µM (titrated, usually from 46.1 µM), for the others: at the top dose activity, positive = re-replication, actives largely listed as activators; hit rate 2.9% among 350,000; AID 624296; note: % of control where 0% means no effect; nearly all actives have a fitted effect of over 50% in size
KB-3-1 cytotox: kills parental KB-3-1 adenocarcinoma cells | Potency, µM (highest dose often 46.1 µM), actives largely listed as cytotoxic | AID 1347075 | KB-3-1 viability, CellTiter-Glo ATP luminescence, 72 h | hit rate 1.4% among 400,000; note: % is set by controls: 0 for no effect and ±100 for the full control effect; nearly all actives have a fitted effect of over 60% in size
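Luminescent ATP read-out (CellTiter-Glo) measures survival of drug-naive KB-3-1 cells after 72 h compound exposure at 37 °C. Titration series was screened from lowest to highest concentration, with DMSO vehicle plates as background controls.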
KB-V1 cytotox: kills drug-selected multidrug resistant KB-V1 cells | KB-V1 MDR cells viability, CellTiter-Glo, 72 h | Potency, µM (highest dose often 46.1 µM), usual class: cytotoxic | hit rate 3.4% among 400,000 | AID 1347076; note: % is set by controls: 0 for no effect and ±100 for the full control effect; nearly all actives have a fitted effect of over 60% in size
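Readout: CellTiter-Glo luminescence, 10 min after addition. Cells: KB-V1 MDR subline, 72 h at 37 degrees C with compound. Analysis: corrected, normalized data fitted to concentration-effect curves.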
Active calls of the source: *; [ ] = dose if it differs, or a comment. This is a sample that favours compounds with a hit; in the whole collection about 8.1% have one here. Calls come from the whole dose curve; as a rule, active = well fitted curve in the direction sought with a large enough effect; inconclusive = small, poorly fitted or top-dose-only effect, or another doubt; inactive = no such curve, though single readings can be large; an effect the other way counts as inactive or inconclusive. Potency is the fitted concentration of half-maximal effect.

Screening COc1ccc(Nc2c3c(nc4ccccc24)CCCC3)cc1OC returned ELG1 DNA repair 15.7%, SW480 rerep -0.8%, MCF10A rereplic 2.4%, KB-3-1 cytotox inconclusive and KB-V1 cytotox inconclusive.
Screening COc1cccc(N=c2oc3cc(O)ccc3cc2C(=O)NCC2CCCO2)c1 (centres undefined) returned ELG1 DNA repair 4.11µM*, SW480 rerep 5.3%, MCF10A rereplic inconclusive, KB-3-1 cytotox inactive and KB-V1 cytotox inactive.
For COCCNC(=O)CN(Cc1ccc(OC)cc1)C(=O)CCC(=O)Nc1nccs1 the results were ELG1 DNA repair 7.1%, SW480 rerep 13.6%, MCF10A rereplic -2.0%, KB-3-1 cytotox inactive and KB-V1 cytotox inactive.
For CC(=O)Oc1cccc(NC(=O)c2ccc3c(c2)C(=O)N(CC(C)C)C3=O)c1 the results were ELG1 DNA repair 19.4%, SW480 rerep -3.8%, MCF10A rereplic 6.4%, KB-3-1 cytotox inactive and KB-V1 cytotox inactive.
For COc1ccccc1NC(=O)COC(=O)CC(C)(C)CC1=NS(=O)(=O)c2ccccc2N1 the results were ELG1 DNA repair inconclusive, SW480 rerep -3.8%, MCF10A rereplic 6.5%, KB-3-1 cytotox inactive and KB-V1 cytotox inactive.
`COc1ccc(N2CCN(C(=O)c3ccc(OCc4c(C)noc4C)c(OC)c3)CC2)cc1` gave ELG1 DNA repair -12.6%, SW480 rerep 0.0%, MCF10A rereplic -0.3%, KB-3-1 cytotox inactive and KB-V1 cytotox 11.6µM*.
O=C(CNc1ccc2c(c1)OCO2)N/N=C\c1cn(Cc2ccc(F)cc2)c2ccccc12 was read as ELG1 DNA repair inconclusive, SW480 rerep -1.5% and MCF10A rereplic 20.6µM*.
Screening CC12CCC(C(=O)Nc3cccc(Cl)c3)(C(Br)C1=O)C2(C)C (centres undefined) returned ELG1 DNA repair -9.8%, SW480 rerep inconclusive, MCF10A rereplic inconclusive, KB-3-1 cytotox inconclusive and KB-V1 cytotox 14.6µM*.
Screening COc1ccc(NC(=O)c2c(C)oc3ccc(O)c(CN4CCC(C)CC4)c23)cc1Cl returned KB-3-1 cytotox inactive and KB-V1 cytotox inactive.
Screening O=C(c1cccc(C(F)(F)F)c1)N1CCC(O)(CS(=O)(=O)Cc2ccccc2Cl)CC1 returned ELG1 DNA repair -28.8%, SW480 rerep -3.3%, MCF10A rereplic 5.5%, KB-3-1 cytotox inactive and KB-V1 cytotox 16.4µM*.
Screening CC(=O)c1c(C)n(-c2ccc(Br)cc2)c2ccc(O)cc12 returned ELG1 DNA repair -14.5%, SW480 rerep 12.6%, MCF10A rereplic inconclusive, KB-3-1 cytotox inactive and KB-V1 cytotox inactive.
For COc1cc(C(=O)OC(C)C(=O)Nc2ccc3c(c2)OCO3)ccc1OCc1c(C)noc1C (centres undefined) the results were ELG1 DNA repair inconclusive, SW480 rerep 2.4%[9.22 µM], MCF10A rereplic -8.0%, KB-3-1 cytotox inactive and KB-V1 cytotox inactive.
For Oc1ccc(/C=N/Nc2cc(N3CCOCC3)nc(N3CCOCC3)n2)cc1O the results were ELG1 DNA repair inconclusive, SW480 rerep 13.7%, MCF10A rereplic 21.4%, KB-3-1 cytotox inactive and KB-V1 cytotox inactive.
Cc1ccc(NC(=O)c2ccc(OCc3c(C)noc3C)cc2)cc1C was read as ELG1 DNA repair 10.3µM*, SW480 rerep 1.6%, MCF10A rereplic 8.9%, KB-3-1 cytotox inconclusive and KB-V1 cytotox inconclusive.
For CCCCN(CCCC)c1nc(OC)nc(-n2nnc(C(C)=O)c2C)n1 the results were ELG1 DNA repair inconclusive, SW480 rerep -2.7%, MCF10A rereplic inconclusive, KB-3-1 cytotox inactive and KB-V1 cytotox inactive.
Screening COC(=O)c1ccc(N2CCN(C)CC2)c(NC(=O)c2ccc(-c3ccc(Cl)cc3)o2)c1 returned ELG1 DNA repair -1.9%, SW480 rerep -3.2% and MCF10A rereplic 0.2%.
CCOc1ccc2nc(NC(=O)CSc3nc4c(c(=O)n(C)c(=O)n4C)n3C(C)C)sc2c1 was read as ELG1 DNA repair 9.2µM*, SW480 rerep 4.9%, MCF10A rereplic inconclusive, KB-3-1 cytotox inconclusive and KB-V1 cytotox 3.66µM*.
`COc1ccc(NC(=S)NNC(=O)c2nnn(-c3ccccc3)c2C)cc1` gave ELG1 DNA repair -2.9%, SW480 rerep 4.11µM*, MCF10A rereplic -66.4%, KB-3-1 cytotox inactive and KB-V1 cytotox 18.4µM*.
